This is a sample that favours compounds with a hit; in the whole collection about 0.51% have one here.
E coli growth-1: bacterial growth inhibition, counter-screen for AddAB inhibitors. E. coli V3065 growth, OD600 absorbance, 18 h. inhibition, % at 11.9 µM. hit rate 0.27% among 330,000;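 active = inhibition above the campaign's mean inhibition across all tested compounds plus 3 SD, cut at about 9.9% in these data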;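 also: uninfected addAB+ strain grown without phage in ampicillin broth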
Tat transport: inhibitors of E. coli Tat protein transport. hit rate 0.036% among 340,000. inhibition, % at 10 µM. E. coli MC4100 TorA-mCherry Tat export, fluorescence;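 active = mean replicate inhibition at least 50% and at least half of replicates individually reaching 50%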;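 also: exported cargo escapes ClpAP degradation while cytoplasmic cargo is degraded and loses fluorescence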
AddAB inh: less growth of phage-infected E. coli with AddAB | AID 435030 | inhibition, % at 11.9 µM | E. coli expressing H. pylori AddAB, absorbance growth | hit rate 0.29% among 330,000; in the data active = inhibition above about 12%
E coli growth-2: inhibitors of Escherichia coli growth. OD600, 23 h; active compounds read low. OD600 absorbance (no concentration beside the values). hit rate 0.21% among 330,000. AID 1053175;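 active = OD600 absorbance below the run mean of sample wells minus 3.6 SD, in any replicate, cut at about 0.56 in these data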
phage Ecoli inh: E. coli growth loss with phage present. growth absorbance. inhibition, % at 11.9 µM. hit rate 0.26% among 360,000; in the data active = inhibition above about 11%
p-CIP stab down: lowers stability of the mouse p/CIP coactivator protein. Q05BA5. hit rate 0.01% among 290,000. F442A p/CIP-EGFP cells, EGFP fluorescence, 16 h. decrease of EGFP signal, % at 10 µM. AID 1984;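 active = EGFP signal decrease of at least 30% at 10 µM or well 3 SD below plate mean, unless failing retest; inactive = the rest, including hits failing retest or dose response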
Large screens that a line does not name were inactive.

Oc1ccc(CN2CCc3ccccc3C2)c2cccnc12	E coli growth-2 0.471
CCCc1cc(=O)oc2cc(OC(C)C(=O)NCc3ccccn3)c(Cl)cc12 (stereo unspecified)	none
CC(=O)c1cc(Cl)ccc1OCC(=O)NC1CCCC1	none (no result: E coli growth-1, AddAB inh, p-CIP stab down)
Nc1nc(-c2ccccn2)nc(N)c1Cc1ccc(Cl)cc1Cl	E coli growth-2 0.36
CCc1ccc(Nc2n[n+](-c3ccccc3)c(-c3c(Cl)cccc3Cl)s2)cc1	E coli growth-2 0.47
O=c1oc2cc(O)ccc2s1	E coli growth-1 10.0 (no result: E coli growth-2, p-CIP stab down)
CON=C(C(=O)NC1C(=O)N2C(C(=O)O)=C(COC(C)=O)CSC12)c1csc(N)n1 (stereo unspecified)	E coli growth-2 0.063 (no result: E coli growth-1, Tat transport, AddAB inh, phage Ecoli inh, p-CIP stab down)
O=C(Nc1ccncc1)Nc1ccc(Cl)cc1	E coli growth-2 0.52
Cc1ccccc1Nc1nc(NCc2ccco2)c2ccccc2n1	E coli growth-2 0.49
CCCC(=O)NCCCCNC(=O)CCC	none
COCCN1Cc2cc(C(=O)OC)c3c(c2C1=O)c1cc(F)ccc1n3C(=O)c1ccccc1	none (no result: E coli growth-1, Tat transport, AddAB inh, E coli growth-2, p-CIP stab down)
C=Cc1ncc(OC)c2c1[nH]c1ccccc12	E coli growth-2 0.49 (no result: phage Ecoli inh, p-CIP stab down)
COCC1=C(C(=O)OC(C)OC(=O)OC(C)C)N2C(=O)C(NC(=O)C(=NOC)c3csc(N)n3)C2SC1 (stereo unspecified)	E coli growth-2 0.28 (no result: E coli growth-1, Tat transport, AddAB inh, phage Ecoli inh, p-CIP stab down)
Oc1ccc2c(c1)oc1cc(O)ccc12	none
Cc1cc(=O)n2ccsc2n1	none
CCOc1ccc(NC(=O)COC(=O)CC2CCCCC2)cc1	phage Ecoli inh 12 (no result: p-CIP stab down)
c1cncc(CNc2ccc3c(c2)OCO3)c1	none
CCOC(=O)c1ccc(S(=O)(=O)NCCN(CC)CC)cc1	E coli growth-2 0.44
O=[N+]([O-])c1cnc(N2CCCCC2)c([N+](=O)[O-])c1	none
Cc1cc(C(=O)OCC(=O)Nc2ccc(S(N)(=O)=O)cc2)c2ccccc2n1	p-CIP stab down 62 (no result: E coli growth-2)
Cn1c(-c2ccc3c(c2)OCO3)cnc1NCc1ccccc1	none
C/C(CC(=O)Nc1ccc2c(c1)OCO2)=N\NC(=O)C(c1ccccc1)c1ccccc1	none (no result: E coli growth-2)
CC1CCCCC1NC(=O)C1CCN(S(=O)(=O)c2ccc(-n3cnnn3)cc2)CC1 (stereo unspecified)	E coli growth-1 37.6
Cc1nc(N)nc(N)c1CCCc1ccc(Cl)c(Cl)c1	E coli growth-2 0.41 (no result: p-CIP stab down)
O=C(Nc1ccccc1C(=O)NC1CC1)c1ccc([N+](=O)[O-])o1	phage Ecoli inh 16 (no result: E coli growth-1, AddAB inh, p-CIP stab down)
Cc1ccc2c(c1)sc(-c1ccc(N(C)C)cc1)[n+]2C	E coli growth-2 0.32
Clc1ccc(OCCCNCc2ccccc2)c2ccccc12	E coli growth-2 0.4
O=C(Nc1nnc(-c2ccco2)o1)c1ccc(Cl)cc1	E coli growth-2 0.445
Oc1ccc(Cl)c2cccnc12	E coli growth-2 0.294 (no result: E coli growth-1, AddAB inh, p-CIP stab down)
O=C(NN=Cc1ccc([N+](=O)[O-])o1)c1ccc(O)cc1	E coli growth-2 0.41 (no result: E coli growth-1, Tat transport, AddAB inh, phage Ecoli inh, p-CIP stab down)
OCCN1CCN(Cc2cc(Cl)c3cccnc3c2O)CC1	none
CN1CCCCCC1=Nc1ccc([N+](=O)[O-])cc1	none (no result: p-CIP stab down)
CC1=NN(C(N)=S)C(=O)C1N=Nc1cccc2ccccc12 (stereo unspecified)	E coli growth-1 14 (no result: Tat transport, E coli growth-2, phage Ecoli inh)
COc1ccc2nc(SCC(=O)NC3CCCC3)c(C)cc2c1	none (no result: E coli growth-2)
CC(C)C(c1nnnn1Cc1ccccc1)N(CCCO)Cc1cc2cc3c(cc2[nH]c1=O)OCO3 (stereo unspecified)	none
O=C(Nc1ccccc1F)c1ccc([N+](=O)[O-])s1	Tat transport inconclusive
O=C(O)c1ccccc1C(=O)Nc1ccc(S(=O)(=O)Nc2nccs2)cc1	E coli growth-1 11 (no result: p-CIP stab down)
O=C(Nc1cccc(Cl)c1)Nc1nccs1	E coli growth-2 0.54
Oc1ccc(CN2CCCCC2)c2cccnc12	none
c1ccc(Nc2nc(NCc3ccco3)c3ccccc3n2)cc1	E coli growth-2 0.31
Cc1[nH]cnc1C(=O)NN=Cc1ccc([N+](=O)[O-])s1	E coli growth-2 0.41 (no result: E coli growth-1, Tat transport, AddAB inh, phage Ecoli inh, p-CIP stab down)
CCN(CC)CCn1c(=N)n(CC(=O)c2ccc(C)cc2)c2ccccc21	none
O=C1Cc2ccccc2C(=O)N1OCc1ccc(Cl)cc1	none
CCn1cc(C(=O)NCc2cccc(C(F)(F)F)c2)c(=O)c2ccc(C)nc21	E coli growth-2 0.46
Oc1ccc(F)c2cccnc12	none
CC(=NO)c1cc(Cl)cc(Cl)c1O	none (no result: E coli growth-1, Tat transport, AddAB inh, phage Ecoli inh, p-CIP stab down)
CCc1ncc(C)nc1CC	Tat transport 55
CCCOc1ccc(/C=N/NC(=S)Nc2ccccc2[N+](=O)[O-])c(O)c1	E coli growth-1 11 (no result: Tat transport, E coli growth-2)
Oc1ccccc1Nc1nc(NCc2ccco2)c2ccccc2n1	none (no result: E coli growth-2)
CCN(c1ccccc1)S(=O)(=O)c1ccc(Cl)c(C(=O)O)c1	E coli growth-2 0.55
C/C(=N/NC(=O)c1cc(C)[nH]n1)c1ccncc1	none (no result: E coli growth-2)
O=C(NN=Cc1ccc([N+](=O)[O-])o1)C1CC1	E coli growth-2 0.065 (no result: E coli growth-1, Tat transport, AddAB inh, phage Ecoli inh, p-CIP stab down)
Cc1ccc2c(c1)c1c(n2CC(O)Cn2c(C)nc3ccccc32)C(=NO)CCC1 (stereo unspecified)	none (no result: E coli growth-1, Tat transport, AddAB inh, phage Ecoli inh, p-CIP stab down)
CCOC(=O)N1CCC(N2C(=O)c3ccccc3C2Nc2cc(C)cc(C)c2)CC1 (stereo unspecified)	none
N#Cc1c(NC(=O)c2ccccc2)sc2c1CCC2	none
Cc1cc(C)n(-c2nc3ccccc3c(=O)n2OCC#N)n1	none (no result: E coli growth-1, AddAB inh)
C[n+]1c2n(c3ccccc31)N=C(c1ccc(-c3ccccc3)cc1)CS2	E coli growth-2 0.3
Cc1nc2c(Br)cc(Br)cc2cc1O	E coli growth-2 0.56
CC(=O)NC(CC(=O)N(C)Cc1cccc(Cl)c1Cl)c1ccccc1 (stereo unspecified)	E coli growth-2 0.536
O=S1(=O)CCOC[C@H](Cc2ccccc2)N1Cc1ccccc1F	none (no result: E coli growth-2, p-CIP stab down)
COc1ccc(-c2cc(C(=O)Nc3cc(C)ccc3O)no2)cc1	none
CC(=O)NNC(=S)NC(=O)c1ccccc1	E coli growth-2 0.4
O=C(Nc1nc2c(Cl)cccc2s1)c1ccc([N+](=O)[O-])o1	E coli growth-2 0.5
CC[n+]1ccccc1/C=C1\Sc2ccc(C)cc2N1C	none
Cc1ccc(NC2=CC(=NS(=O)(=O)c3cccs3)c3ccccc3C2=O)cc1C	none (no result: E coli growth-1, Tat transport, AddAB inh, phage Ecoli inh, p-CIP stab down)
O=C(c1cc(O)c(O)c([N+](=O)[O-])c1)c1ccccc1F	Tat transport 57 (no result: p-CIP stab down)
O=C(CSc1ccc2nnc(-c3ccccn3)n2n1)Nc1ccc2c(c1)OCO2	E coli growth-1 77.9, AddAB inh 96.7
CCN(c1ccccc1)S(=O)(=O)c1ccc(Cl)c(C(=O)NCc2ccco2)c1	none (no result: p-CIP stab down)

High-throughput results: PubChem BioAssay, several laboratories
